Assay results taken from PubChem BioAssay.
Values joined by “and” are separate entries in the source; they are usually repeats but may differ in a detail not shown here. Identical values can stand only once. Records with an inconclusive call do not appear. Active and inactive are the calls of the source. Unless noted, no cut-off is given here; in the data, nearly all actives have AC50 up to about 26 µM.

experiment: growth inhibition of DIPG glioma cells, dose response, cell-based, SU-DIPG-XIII, MIPE5.0, CellTiter-Glo, qHTS (AID 1347064; cut-off not given, nearly all actives have AC50 up to about 23 µM;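 for AC50: cells exposed to compound for 48 hours before the viability read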); settings: SU-DIPG-XIII viability, CellTiter-Glo ATP luminescence

Row | SMILES | AC50 | outcome
1 | CC(C)Nc1cc(-c2c[nH]c(C(=O)N[C@H](CO)c3cccc(Cl)c3)c2)c(Cl)cn1 | 4.17 µM (active) | –
2 | CN1CCN(c2ccc3nc(-c4cc(C(C)(C)C)c(OCCCC(=O)NCCCN=[N+]=[N-])c(C(C)(C)C)c4)[nH]c3c2)CC1 | 13.2 µM (active) | –
3 | C[C@@H]1COCCN1c1cc(=O)n2c(n1)N(Cc1cncc(Cl)c1)[C@H](C(F)(F)F)CC2 | – | inactive
4 | Nc1nc2cc(-c3ccc4ncc(C(=O)N5CCOCC5)n4c3)ccc2o1 | 14.8 µM (active) | –
5 | CC1=C(c2ccc(O)cc2)[C@H](c2ccc(OCCN3CCCCC3)cc2)Oc2cc(O)ccc21 | 18.6 µM (active) | –
6 | CC(C)(O)CS(=O)(=O)Nc1ccc2c(c1)CCN(C(=O)COc1cccnc1)C2 | 0.0372 µM (active) | –
7 | CCc1cc(C(N)=O)ccc1-n1nc(C(C)C)c2c(-n3cnc(-c4cnn(C)c4)c3)ccnc21 | 3.72 µM (active) | –
8 | CCN(CC)CCNC(=O)c1c(C)[nH]c(/C=C2/C(=O)Nc3ccc(-c4csc(-c5ccccc5)n4)cc32)c1C | 2.95 µM (active) | –
9 | CC[C@@H](C)Nc1cc(C(=O)NC2CC3CC[C@@H](C2)N3c2ccc(C(=O)C3CC3)cn2)c(C)cc1C(N)=O (stereo not given in full) | 0.166 µM (active) | –
10 | CC1(C)OCCn2c1nc1c(N3CCOCC3)nc(-c3cnc(N)nc3)nc12 | 1.86 µM (active) | –
11 | CCCCCCCOc1ccc(CCC(N)(CO)CO)cc1C(F)(F)F | 8.33 µM (active) | –
12 | O=C(/C=C\n1cnc(-c2cc(C(F)(F)F)cc(C(F)(F)F)c2)n1)N1CC(F)(F)C1 | 2.63 µM (active) | –
13 | NS(=O)(=O)Oc1ccc2c3c(c(=O)oc2c1)CCCCC3 | – | inactive
14 | CCOc1ccc(-n2c([C@@H](C)N(Cc3cccnc3)C(=O)Cc3ccc(F)c(C(F)(F)F)c3)nc3ncccc3c2=O)cc1 | – | inactive
15 | CC(C)(C)C(=O)N1N=CC[C@H]1c1ccccc1 | – | inactive
16 | O=C(COCC(=O)N1CCN(C(c2ccccc2)c2ccccc2)CC1)Nc1ccc(Cl)cc1C(=O)O | – | inactive
17 | COc1ccccc1C(=O)Nc1cc2c(cc1N1CCNC[C@H]1C)n(C)c(=O)n2C | – | inactive
18 | Cc1ccc(NC(=O)c2ccc3c(c2)OCCO3)cc1NC(=O)c1ccc2nc(OCCN3CCCC3)ccc2c1 | 0.229 µM (active) | –
19 | CC1Oc2cc(cnc2N)-c2c(nn(C)c2C#N)CN(C)C(=O)c2ccc(F)cc21 (stereo not given) | 6.61 µM (active) | –
20 | O=C(CCCc1ccc2cccnc2n1)NCc1cc(-c2ccc(F)c(C(F)(F)F)c2)no1 | – | inactive
21 | CNS(=O)(=O)Nc1nccc(Cc2c(C)c3ccc(Oc4ncccn4)cc3oc2=O)c1F | 1.18 µM (active) | –
22 | CC(=O)Nc1cc(Oc2ccc3c(nc(Nc4ccc(F)cc4F)n3C)c2C)ccn1 | 4.17 µM (active) | –
23 | O=C(NCc1ccc(S(=O)(=O)c2cccc(C(F)(F)F)c2)cc1)c1cnc2[nH]ncc2c1 | 0.0118 µM (active) | –
24 | COc1ccc(N(C)c2nc(C)nc3ccccc23)cc1 | 0.00934 µM (active) | –
25 | O=c1cc(N2CCOCC2)oc2c(-c3ccc4c(c3)OCCO4)csc12 | 6.61 µM (active) | –
26 | CC(C)NC(=O)C1CCC(n2c(NC(=O)c3ccc(F)cc3)nc3ccc(CN4CCC(C(C)(C)O)CC4)cc32)CC1 (stereo not given) | 7.23 µM (active) | –

experiment: viability loss in pontine glioma line – cell-based, SU-DIPG-XXV, MIPE5.0, CellTiter-Glo, qHTS, dose response (AID 1347065); settings: CellTiter-Glo ATP luminescence;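 note: cells exposed to compound for 48 hours before ATP readout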

Row | SMILES | AC50 | outcome
27 | CCCc1cc(C(=O)N[C@H](Cc2ccc(-c3cccc(OC(F)(F)F)c3)nc2)C(=O)N[C@@H]2CCNC2)sc1C | 20.9 µM (active) | –
28 | CCN(CC)CCNc1ccc(C)c2sc3ccccc3c(=O)c12 | 16.6 µM (active) | –
29 | COCCNCc1ccc(-c2cc3nccc(Oc4ccc(NC(=O)C5(C(=O)Nc6ccc(F)cc6)CC5)cc4F)c3s2)nc1 | 4.68 µM (active) | –
30 | Nc1nc(N)c2nc(-c3cccc(Cl)c3)c(N)nc2n1 | 8.33 µM (active) | –
31 | CCCCNc1ncc2c(-c3ccc(CN4CCN(C)CC4)cc3)cn(C3CCC(O)CC3)c2n1 (stereo not given) | 742 nM (active) and 934 nM (active) | –
32 | O=C(c1ccc(Nc2nc(C3CC3)cn3c(-c4cn[nH]c4)cnc23)c(F)c1)N1CCOCC1 | 3.72 µM (active) | –
33 | COc1cc(OC)cc(N2CCN(C(=O)Nc3nc4cc(F)ccc4nc3OC)CC2)c1 | 1.48 µM (active) | –
34 | Cn1nccc1Nc1nccc(-c2ccn([C@H](CO)c3ccc(Cl)c(F)c3)c(=O)c2)n1 | 18.6 µM (active) | –
35 | COc1ccc(-c2cc(C(O)C3CCCCN3)c3ccccc3n2)cc1 (stereo not given) | 29.5 µM (active) | –
36 | CCOC(=N)c1nc2ccc3ncnc(Nc4cc(F)c(F)cc4Cl)c3c2s1 | 11.8 µM (active) | –
37 | COc1cc(C(=O)O)ccc1NC(=O)[C@@H]1N[C@@H](CC(C)(C)C)[C@](C#N)(c2ccc(Cl)cc2F)[C@H]1c1cccc(Cl)c1F | 9.34 µM (active) | –
38 | O=C(NOCCO)c1cc(CN2OCCCC2=O)c(F)c(F)c1Nc1ccc(I)cc1F | 0.417 µM (active) | –
39 | CCc1nc(C(N)=O)c(Nc2ccc(N3CCC(N4CCN(C)CC4)CC3)c(OC)c2)nc1NC1CCOCC1 | 0.833 µM (active) | –
40 | CC(C)Nc1cc(-c2c[nH]c(C(=O)N[C@H](CO)c3cccc(Cl)c3)c2)c(Cl)cn1 | 3.32 µM (active) | –
41 | CN1CCN(c2ccc3nc(-c4cc(C(C)(C)C)c(OCCCC(=O)NCCCN=[N+]=[N-])c(C(C)(C)C)c4)[nH]c3c2)CC1 | 7.42 µM (active) | –
42 | C[C@@H]1COCCN1c1cc(=O)n2c(n1)N(Cc1cncc(Cl)c1)[C@H](C(F)(F)F)CC2 | – | inactive
43 | Nc1nc2cc(-c3ccc4ncc(C(=O)N5CCOCC5)n4c3)ccc2o1 | 9.34 µM (active) | –
44 | CC1=C(c2ccc(O)cc2)[C@H](c2ccc(OCCN3CCCCC3)cc2)Oc2cc(O)ccc21 | 16.6 µM (active) | –
45 | CC(C)(O)CS(=O)(=O)Nc1ccc2c(c1)CCN(C(=O)COc1cccnc1)C2 | 0.0833 µM (active) | –
46 | CCc1cc(C(N)=O)ccc1-n1nc(C(C)C)c2c(-n3cnc(-c4cnn(C)c4)c3)ccnc21 | 1.86 µM (active) | –

Row | SMILES | AC50 | outcome
47 | CCN(CC)CCNC(=O)c1c(C)[nH]c(/C=C2/C(=O)Nc3ccc(-c4csc(-c5ccccc5)n4)cc32)c1C | 4.68 µM (active) | –
48 | CC[C@@H](C)Nc1cc(C(=O)NC2CC3CC[C@@H](C2)N3c2ccc(C(=O)C3CC3)cn2)c(C)cc1C(N)=O (stereo not given in full) | 0.0934 µM (active) | –
49 | CC1(C)OCCn2c1nc1c(N3CCOCC3)nc(-c3cnc(N)nc3)nc12 | 1.48 µM (active) | –
50 | CCCCCCCOc1ccc(CCC(N)(CO)CO)cc1C(F)(F)F | 9.34 µM (active) | –
51 | O=C(/C=C\n1cnc(-c2cc(C(F)(F)F)cc(C(F)(F)F)c2)n1)N1CC(F)(F)C1 | 13.2 µM (active) | –
52 | NS(=O)(=O)Oc1ccc2c3c(c(=O)oc2c1)CCCCC3 | – | inactive
53 | CCOc1ccc(-n2c([C@@H](C)N(Cc3cccnc3)C(=O)Cc3ccc(F)c(C(F)(F)F)c3)nc3ncccc3c2=O)cc1 | – | inactive
54 | CC(C)(C)C(=O)N1N=CC[C@H]1c1ccccc1 | – | inactive
55 | O=C(COCC(=O)N1CCN(C(c2ccccc2)c2ccccc2)CC1)Nc1ccc(Cl)cc1C(=O)O | – | inactive
56 | COc1ccccc1C(=O)Nc1cc2c(cc1N1CCNC[C@H]1C)n(C)c(=O)n2C | – | inactive
57 | Cc1ccc(NC(=O)c2ccc3c(c2)OCCO3)cc1NC(=O)c1ccc2nc(OCCN3CCCC3)ccc2c1 | 0.0645 µM (active) | –
58 | CC1Oc2cc(cnc2N)-c2c(nn(C)c2C#N)CN(C)C(=O)c2ccc(F)cc21 (stereo not given) | 7.42 µM (active) | –
59 | O=C(CCCc1ccc2cccnc2n1)NCc1cc(-c2ccc(F)c(C(F)(F)F)c2)no1 | – | inactive
60 | CNS(=O)(=O)Nc1nccc(Cc2c(C)c3ccc(Oc4ncccn4)cc3oc2=O)c1F | 2.35 µM (active) | –
61 | CC(=O)Nc1cc(Oc2ccc3c(nc(Nc4ccc(F)cc4F)n3C)c2C)ccn1 | 0.118 µM (active) | –
62 | O=C(NCc1ccc(S(=O)(=O)c2cccc(C(F)(F)F)c2)cc1)c1cnc2[nH]ncc2c1 | 0.0166 µM (active) | –
63 | COc1ccc(N(C)c2nc(C)nc3ccccc23)cc1 | 0.0059 µM (active) | –
64 | O=c1cc(N2CCOCC2)oc2c(-c3ccc4c(c3)OCCO4)csc12 | 8.33 µM (active) | –
65 | CC(C)NC(=O)C1CCC(n2c(NC(=O)c3ccc(F)cc3)nc3ccc(CN4CCC(C(C)(C)O)CC4)cc32)CC1 (stereo not given) | 6.45 µM (active) | –
